Assay results: PubChem BioAssay (NCATS)
Inconclusive results are not listed. Entries that show only a call come without a potency. Active and inactive are the calls of the source. Calls come from the whole dose curve; as a rule, active = well fitted inhibition curve with a large enough effect; inconclusive = small, poorly fitted or top-dose-only effect; inactive = no such curve, though single readings can be large or run the other way.

biological target: Rap guanine nucleotide exchange factor 4 (Homo sapiens) (UniProt Q8WZA2); assay: Confirmatory qHTS for antagonist of cAMP-regulated guanine nucleotide exchange factor 4 (EPAC2) (AID 1645885); settings: EPAC2 Rap1B-BODIPY-GDP exchange fluorescence, biochemical; series mostly up to 12.7 µM; note: nearly all actives have a fitted effect of over 25% in size; note: potency is the fitted concentration of half-maximal effect
Sequence (Q8WZA2 whole entry, looked up): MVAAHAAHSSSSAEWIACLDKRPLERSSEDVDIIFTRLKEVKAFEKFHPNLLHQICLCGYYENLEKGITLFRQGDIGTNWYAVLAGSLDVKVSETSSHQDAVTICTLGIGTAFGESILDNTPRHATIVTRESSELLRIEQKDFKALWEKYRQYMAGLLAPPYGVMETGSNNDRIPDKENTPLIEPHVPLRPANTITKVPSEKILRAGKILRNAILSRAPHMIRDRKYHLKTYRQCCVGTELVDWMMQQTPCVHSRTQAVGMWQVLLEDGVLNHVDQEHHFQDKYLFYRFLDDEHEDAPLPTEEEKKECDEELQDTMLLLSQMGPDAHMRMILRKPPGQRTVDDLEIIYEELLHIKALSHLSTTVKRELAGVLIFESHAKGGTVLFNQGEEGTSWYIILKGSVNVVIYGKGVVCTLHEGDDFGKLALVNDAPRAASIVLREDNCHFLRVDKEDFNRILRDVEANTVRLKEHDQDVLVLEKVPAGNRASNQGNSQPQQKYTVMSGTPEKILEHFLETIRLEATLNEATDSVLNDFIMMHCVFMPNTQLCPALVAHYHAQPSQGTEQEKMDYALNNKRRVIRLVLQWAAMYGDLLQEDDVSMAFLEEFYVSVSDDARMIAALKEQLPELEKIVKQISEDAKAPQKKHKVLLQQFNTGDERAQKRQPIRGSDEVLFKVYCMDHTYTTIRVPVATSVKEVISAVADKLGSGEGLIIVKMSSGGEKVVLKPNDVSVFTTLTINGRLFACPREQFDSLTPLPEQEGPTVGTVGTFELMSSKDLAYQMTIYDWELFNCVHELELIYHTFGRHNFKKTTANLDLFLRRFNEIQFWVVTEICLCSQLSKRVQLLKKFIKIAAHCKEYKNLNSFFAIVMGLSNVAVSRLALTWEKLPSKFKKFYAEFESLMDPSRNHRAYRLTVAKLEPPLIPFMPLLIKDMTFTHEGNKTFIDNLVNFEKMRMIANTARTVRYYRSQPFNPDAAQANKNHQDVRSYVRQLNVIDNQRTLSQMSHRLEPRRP

SMILES	Potency	outcome
COc1cc(OC)c(NC(=O)CN(C)S(=O)(=O)c2ccc(-c3ccc(=O)[nH]n3)s2)cc1Cl	inactive	–
Cc1cccc(NC(=O)CN2C(=O)N/C(=C\c3ccccc3OCc3ccc(C(=O)O)cc3)C2=O)c1	inactive	–
N#Cc1c(NC(=O)CSc2ncnc3sccc23)oc(-c2ccco2)c1-c1ccco1	84.9 µM (active)	–
NC(=O)c1c(NC(=O)CN2CCN(S(=O)(=O)c3ccccc3)CC2)sc2c1CCC2	inactive	–
COc1cc(C2CC(=O)Oc3cc(C)c(Br)c(C)c32)cc(OC)c1OC (stereo not given)	inactive	–
O=C(NC1CCCCC1)C(c1ccc(-c2ccccc2)cc1)n1c(=O)c(-c2ccco2)nc2ccccc21 (stereo not given)	inactive	–
Cc1ccc(-n2nc3ccc(NC(=O)/C=C/c4ccco4)cc3n2)cc1C	inactive	–
COC(=O)c1ccc2nc(-c3ccc(OC)c(OC)c3)c(Cc3ccccc3)n2c1	inactive	–
Cc1cc(C)c(S(=O)(=O)c2ccccc2)c(OC(=O)c2c(F)cccc2F)n1	inactive	–
O=c1[nH][nH]c(-c2ccccc2O)c1C(C[N+](=O)[O-])c1ccc(Br)cc1 (stereo not given)	inactive	–
O=C(CSc1nc(O)cc(=O)n1-c1ccccc1)Nc1ccc2c3c(cccc13)CC2	inactive	–
COc1ccc(OCc2nc3ccccc3n2C(C)c2ccccc2)cc1 (stereo not given)	inactive	–
CCOC(=O)c1ccc(NC(=O)c2c(NCc3cccs3)sc3c2CCCCC3)cc1	–	inactive [at 12.7 µM]
CCOc1ccccc1Cn1c(=O)oc2ccc(C)cc21	inactive	–
COc1ccc(CCNC(=O)CS(=O)(=O)Cc2nc(-c3ccc(C)cc3)oc2C)cc1OC	inactive	–
Clc1ccc(-c2nnc(-c3ccco3)nc2N2CCCCC2)cc1	inactive	–
CCc1ccccc1OCC(=O)NCC1COc2ccccc2O1 (stereo not given)	inactive	–
O=C1NC(=O)C(=Cc2ccccc2[N+](=O)[O-])S1	inactive	–
O=C1C(Cl)=C(NCCc2ccccc2)C(=O)c2ccccc21	inactive	–
CC(CNC(=O)c1sc2ncccc2c1-n1cccc1)c1ccccc1 (stereo not given)	inactive	–

SMILES	Potency	outcome
CCc1ccc2occ(CC(=O)Nc3ccc(C)c(C)c3)c2c1	inactive	–
C[C@H](CO)N1C[C@H](C)[C@H](CN(C)Cc2cccc(O)c2)OCc2ccccc2-c2c(n(C)c3ccccc23)C1=O	inactive	–
COc1ccc(OC)c(NC(=O)C(C)Oc2ccc(Br)cc2)c1 (stereo not given)	inactive	–
COc1cc(/C=C2\SC(=O)N(c3cccc(Cl)c3)C2=O)cc([N+](=O)[O-])c1O	inactive	–
O=C(/C=C/c1ccco1)Nc1cccc2cccnc12	inactive	–
CN(C)C(=O)c1cccc(-c2cnc3c(NC=O)cc(-c4ccccc4Cl)cn23)c1	inactive	–
COc1cccc(C(=O)Nc2cccc(C(=O)OCc3cc(=O)n4c(C)csc4n3)c2)c1	inactive	–
O=S(=O)(Nc1ccc(Cl)cc1NS(=O)(=O)c1ccccc1)c1ccccc1	inactive	–
COc1ccc(CN(C(=O)c2cccs2)c2nccs2)cc1OC	inactive	–
COC(=O)Cn1c(CN2CCc3ccccc3C2)nc2c1c(=O)n(C)c(=O)n2C	inactive	–
COc1ccccc1NC(=O)c1ccccc1NS(=O)(=O)c1cccs1	inactive	–
CC(C)CC(NS(=O)(=O)OCC(Cl)(Cl)Cl)c1ccccc1 (stereo not given)	inactive	–
O=C(O)/C=C\C(=O)Nc1ccccc1C#Cc1ccc(Br)cc1	1.35 µM (active)	–
Cc1noc(NS(=O)(=O)c2ccc(N/C=C\C(=O)c3cccc4ccccc34)cc2)c1C	inactive	–
Cn1cnnc1SCC(=O)Nc1sc2c(c1C(N)=O)CCC2	inactive	–
C[C@@]12C(=O)Nc3cc(F)ccc3C(=O)N1[C@H]1c3cc(Br)ccc3OC[C@@H]1[C@@H]2c1ccccc1	inactive	–
O=S(=O)(c1ccc2c(c1)C(O)c1ccccc1CC2)C(F)(F)F (stereo not given)	inactive	–
CC(=O)N1N=C(c2ccc(Cl)cc2)CC1c1ccc([N+](=O)[O-])cc1 (stereo not given)	inactive	–
O=c1c([N+](=O)[O-])cn(Cc2ccccc2)c(=O)n1Cc1ccccc1	inactive	–
Cc1ccccc1C(=O)Nc1sc2c(c1C(=O)N1CCCCC1)CCC(C)C2 (stereo not given)	inactive	–

biological target: Rap guanine nucleotide exchange factor 3 (Homo sapiens) (UniProt O95398); assay: Counterscreen qHTS for antagonist of cAMP-regulated guanine nucleotide exchange factor 3 (EPAC1) (AID 1645888); settings: Rap1B-BODIPY-GDP nucleotide exchange, fluorescence; series mostly up to 154 µM;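 note: fluorescence loss as bound BODIPY-GDP is released from Rap1B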
Sequence (O95398 whole entry, looked up): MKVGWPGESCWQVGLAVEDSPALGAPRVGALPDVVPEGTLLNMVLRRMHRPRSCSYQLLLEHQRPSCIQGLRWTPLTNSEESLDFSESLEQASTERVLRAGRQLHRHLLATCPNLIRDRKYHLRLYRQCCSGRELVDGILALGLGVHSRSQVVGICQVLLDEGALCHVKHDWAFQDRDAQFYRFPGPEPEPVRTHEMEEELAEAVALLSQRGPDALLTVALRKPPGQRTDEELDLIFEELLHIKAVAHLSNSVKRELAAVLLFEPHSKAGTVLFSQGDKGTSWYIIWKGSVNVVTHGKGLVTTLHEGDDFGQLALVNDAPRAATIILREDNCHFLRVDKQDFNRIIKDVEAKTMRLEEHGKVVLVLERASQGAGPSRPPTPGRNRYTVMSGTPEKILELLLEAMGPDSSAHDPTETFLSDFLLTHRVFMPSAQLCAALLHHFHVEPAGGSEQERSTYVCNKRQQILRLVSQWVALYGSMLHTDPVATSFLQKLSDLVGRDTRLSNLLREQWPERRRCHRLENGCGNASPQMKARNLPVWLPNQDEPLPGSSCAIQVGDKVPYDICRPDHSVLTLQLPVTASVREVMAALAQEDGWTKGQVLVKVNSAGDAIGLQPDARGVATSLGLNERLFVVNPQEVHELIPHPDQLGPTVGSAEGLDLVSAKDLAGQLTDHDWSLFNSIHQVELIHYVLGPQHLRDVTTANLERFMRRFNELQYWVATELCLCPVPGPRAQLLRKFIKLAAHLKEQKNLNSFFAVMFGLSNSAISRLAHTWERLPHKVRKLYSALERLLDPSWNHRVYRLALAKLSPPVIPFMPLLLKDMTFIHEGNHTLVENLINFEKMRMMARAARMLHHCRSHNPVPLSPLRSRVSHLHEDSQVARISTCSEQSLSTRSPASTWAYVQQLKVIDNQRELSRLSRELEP
Summary of the method: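 Rap1B-BODIPY-GDP 250 nM + GDP 50 uM; cpds 7-pt, final 9.74 nM–152 uM (activator mode) or from 7.32 nM upwards (inhibitor mode); RT; FI 480/540 nm at 5 and 30 min, then ± cAMP, reread.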

SMILES	Potency	activity change, negative = inhibition
COc1cc(OC)c(NC(=O)CN(C)S(=O)(=O)c2ccc(-c3ccc(=O)[nH]n3)s2)cc1Cl	inactive	–
Cc1cccc(NC(=O)CN2C(=O)N/C(=C\c3ccccc3OCc3ccc(C(=O)O)cc3)C2=O)c1	inactive	–
N#Cc1c(NC(=O)CSc2ncnc3sccc23)oc(-c2ccco2)c1-c1ccco1	inactive	–
NC(=O)c1c(NC(=O)CN2CCN(S(=O)(=O)c3ccccc3)CC2)sc2c1CCC2	inactive	–
COc1cc(C2CC(=O)Oc3cc(C)c(Br)c(C)c32)cc(OC)c1OC (stereo not given)	–	-6.95% [at 30.8 µM] (inactive)
O=C(NC1CCCCC1)C(c1ccc(-c2ccccc2)cc1)n1c(=O)c(-c2ccco2)nc2ccccc21 (stereo not given)	inactive	–
Cc1ccc(-n2nc3ccc(NC(=O)/C=C/c4ccco4)cc3n2)cc1C	inactive	–
COC(=O)c1ccc2nc(-c3ccc(OC)c(OC)c3)c(Cc3ccccc3)n2c1	inactive	–
Cc1cc(C)c(S(=O)(=O)c2ccccc2)c(OC(=O)c2c(F)cccc2F)n1	–	8% [at 30.8 µM] (inactive)
O=c1[nH][nH]c(-c2ccccc2O)c1C(C[N+](=O)[O-])c1ccc(Br)cc1 (stereo not given)	inactive	–
O=C(CSc1nc(O)cc(=O)n1-c1ccccc1)Nc1ccc2c3c(cccc13)CC2	–	-9.82% [at 30.8 µM] (inactive)
COc1ccc(OCc2nc3ccccc3n2C(C)c2ccccc2)cc1 (stereo not given)	inactive	–
CCOC(=O)c1ccc(NC(=O)c2c(NCc3cccs3)sc3c2CCCCC3)cc1	inactive	–
CCOc1ccccc1Cn1c(=O)oc2ccc(C)cc21	inactive	–
COc1ccc(CCNC(=O)CS(=O)(=O)Cc2nc(-c3ccc(C)cc3)oc2C)cc1OC	–	-2.91% [at 30.8 µM] (inactive)
Clc1ccc(-c2nnc(-c3ccco3)nc2N2CCCCC2)cc1	–	13.5% [at 30.8 µM] (inactive)
CCc1ccccc1OCC(=O)NCC1COc2ccccc2O1 (stereo not given)	inactive	–
O=C1NC(=O)C(=Cc2ccccc2[N+](=O)[O-])S1	–	0.254% [at 30.8 µM] (inactive)
O=C1C(Cl)=C(NCCc2ccccc2)C(=O)c2ccccc21	inactive	–
CC(CNC(=O)c1sc2ncccc2c1-n1cccc1)c1ccccc1 (stereo not given)	inactive	–

SMILES	Potency	activity change, negative = inhibition
CCc1ccc2occ(CC(=O)Nc3ccc(C)c(C)c3)c2c1	inactive	–
C[C@H](CO)N1C[C@H](C)[C@H](CN(C)Cc2cccc(O)c2)OCc2ccccc2-c2c(n(C)c3ccccc23)C1=O	–	-3.58% [at 30.8 µM] (inactive)
COc1ccc(OC)c(NC(=O)C(C)Oc2ccc(Br)cc2)c1 (stereo not given)	inactive	–
COc1cc(/C=C2\SC(=O)N(c3cccc(Cl)c3)C2=O)cc([N+](=O)[O-])c1O	inactive	–
O=C(/C=C/c1ccco1)Nc1cccc2cccnc12	–	21.3% [at 30.8 µM] (inactive)
CN(C)C(=O)c1cccc(-c2cnc3c(NC=O)cc(-c4ccccc4Cl)cn23)c1	inactive	–
COc1cccc(C(=O)Nc2cccc(C(=O)OCc3cc(=O)n4c(C)csc4n3)c2)c1	inactive	–
O=S(=O)(Nc1ccc(Cl)cc1NS(=O)(=O)c1ccccc1)c1ccccc1	–	-27.8% [at 30.8 µM] (inactive)
COc1ccc(CN(C(=O)c2cccs2)c2nccs2)cc1OC	inactive	–
COC(=O)Cn1c(CN2CCc3ccccc3C2)nc2c1c(=O)n(C)c(=O)n2C	inactive	–
COc1ccccc1NC(=O)c1ccccc1NS(=O)(=O)c1cccs1	inactive	–
CC(C)CC(NS(=O)(=O)OCC(Cl)(Cl)Cl)c1ccccc1 (stereo not given)	–	-22.9% [at 30.8 µM] (inactive)
O=C(O)/C=C\C(=O)Nc1ccccc1C#Cc1ccc(Br)cc1	inactive	–
Cc1noc(NS(=O)(=O)c2ccc(N/C=C\C(=O)c3cccc4ccccc34)cc2)c1C	inactive	–
Cn1cnnc1SCC(=O)Nc1sc2c(c1C(N)=O)CCC2	inactive	–
C[C@@]12C(=O)Nc3cc(F)ccc3C(=O)N1[C@H]1c3cc(Br)ccc3OC[C@@H]1[C@@H]2c1ccccc1	inactive	–
O=S(=O)(c1ccc2c(c1)C(O)c1ccccc1CC2)C(F)(F)F (stereo not given)	inactive	–
CC(=O)N1N=C(c2ccc(Cl)cc2)CC1c1ccc([N+](=O)[O-])cc1 (stereo not given)	–	2.9% [at 30.8 µM] (inactive)
O=c1c([N+](=O)[O-])cn(Cc2ccccc2)c(=O)n1Cc1ccccc1	–	-12.8% [at 30.8 µM] (inactive)
Cc1ccccc1C(=O)Nc1sc2c(c1C(=O)N1CCCCC1)CCC(C)C2 (stereo not given)	inactive	–
